In PMC11006913 one finds binding signal data, which are given here for 6 sequences.

Residue numbers refer to the chain shown, from its start.

Holding throughout (experiment): PBM; 200 nM protein, PBS
What all share (details): dsDNA, one strand shown

Assay [1] concerns the target T1, SIX6 (Homo sapiens, UniProt O95475 114-200, L167I).
T1 sequence: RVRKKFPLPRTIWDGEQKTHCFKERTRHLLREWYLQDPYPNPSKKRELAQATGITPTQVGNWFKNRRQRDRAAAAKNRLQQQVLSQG

The target in assay [2] is T2, SIX6 (Homo sapiens, UniProt O95475 114-200, L143V).
T2 sequence: T1 sequence with L30V, I54L

For assay [3], the target named is T3, SIX6 (Homo sapiens, UniProt O95475 114-200, H141N).
T3 sequence: T1 sequence with H28N, I54L

The target of assay [4] is T4, SIX6 (Homo sapiens, UniProt O95475 114-200, T165P).
T4 sequence: T1 sequence with T52P, I54L

The target in assay [5] is T5, SIX6 (Homo sapiens, UniProt O95475 114-200, L167M).
T5 sequence: T1 sequence with I54M

The target of assay [6] is T6, SIX6 (Homo sapiens, UniProt O95475 114-200, L143M).
T6 sequence: T1 sequence with L30M, I54L

Assay [7] concerns the target T7, SIX6 (Homo sapiens, UniProt O95475 114-200, L143I).
T7 sequence: T1 sequence with L30I, I54L

The target in assay [8] is T8, SIX6 (Homo sapiens, UniProt O95475 114-200, T165G).
T8 sequence: T1 sequence with T52G, I54L

Assay [9] addresses T9, SIX6 (Homo sapiens, UniProt O95475 114-200, T139Q).
T9 sequence: T1 sequence with T26Q, I54L

In assay [10] the target is T10, SIX6 (Homo sapiens, UniProt O95475 114-200, T165A).
T10 sequence: T1 sequence with T52A, I54L

For assay [11], the target named is T11, SIX6 (Homo sapiens, UniProt O95475 114-200, L167V).
T11 sequence: T1 sequence with I54V

Assay [12] deals with T12, SIX6 (Homo sapiens, UniProt O95475 114-200).
T12 sequence: T1 sequence with I54L

Assay [13] deals with T13, SIX6 (Homo sapiens, UniProt O95475 114-200, T165I).
T13 sequence: T1 sequence with T52I, I54L

Regarding ATGGCCGC, the binding signal is 8.86 upbm affinity estimate (log intensity, higher = more binding, comparable within an allelic series) in assay [1]; 8.81 upbm affinity estimate (log intensity, higher = more binding, comparable within an allelic series) in assay [2]; 8.75 upbm affinity estimate (log intensity, higher = more binding, comparable within an allelic series) in assay [3]; 8.94 upbm affinity estimate (log intensity, higher = more binding, comparable within an allelic series) in [4]; 8.89 upbm affinity estimate (log intensity, higher = more binding, comparable within an allelic series) in [5]; 8.74 upbm affinity estimate (log intensity, higher = more binding, comparable within an allelic series) in assay [6]. The binding signal in assay [7] is 8.82 upbm affinity estimate (log intensity, higher = more binding, comparable within an allelic series); in assay [8], 8.77 upbm affinity estimate (log intensity, higher = more binding, comparable within an allelic series); in assay [9], 8.7 upbm affinity estimate (log intensity, higher = more binding, comparable within an allelic series); in assay [10] it was 8.69 upbm affinity estimate (log intensity, higher = more binding, comparable within an allelic series); in assay [11] it was 8.93 upbm affinity estimate (log intensity, higher = more binding, comparable within an allelic series); in assay [12], 8.75 upbm affinity estimate (log intensity, higher = more binding, comparable within an allelic series). Besides, in assay [13], the binding signal was 8.83 upbm affinity estimate (log intensity, higher = more binding, comparable within an allelic series).
Consider AGATCCTC, for which the binding signal was 10.5 upbm affinity estimate (log intensity, higher = more binding, comparable within an allelic series) in assay [1]; 9.98 upbm affinity estimate (log intensity, higher = more binding, comparable within an allelic series) in assay [2]; 10.3 upbm affinity estimate (log intensity, higher = more binding, comparable within an allelic series) in assay [3]; 9.64 upbm affinity estimate (log intensity, higher = more binding, comparable within an allelic series) in [4]; 10.5 upbm affinity estimate (log intensity, higher = more binding, comparable within an allelic series) in assay [6]; 9.91 upbm affinity estimate (log intensity, higher = more binding, comparable within an allelic series) in [7]. In addition, the binding signal in [9] was 10.6 upbm affinity estimate (log intensity, higher = more binding, comparable within an allelic series); in [10], 10.4 upbm affinity estimate (log intensity, higher = more binding, comparable within an allelic series); in [11], 10.2 upbm affinity estimate (log intensity, higher = more binding, comparable within an allelic series); in [12], 10.4 upbm affinity estimate (log intensity, higher = more binding, comparable within an allelic series).
GATACCGA: the binding signal in assay [1] was 10.5 upbm affinity estimate (log intensity, higher = more binding, comparable within an allelic series); in assay [2], 9.92 upbm affinity estimate (log intensity, higher = more binding, comparable within an allelic series); in assay [3], 10.4 upbm affinity estimate (log intensity, higher = more binding, comparable within an allelic series); in [4], 9.38 upbm affinity estimate (log intensity, higher = more binding, comparable within an allelic series); in assay [5] it was 10.1 upbm affinity estimate (log intensity, higher = more binding, comparable within an allelic series); in [7] it was 9.98 upbm affinity estimate (log intensity, higher = more binding, comparable within an allelic series). The binding signal in assay [8] is 10.6 upbm affinity estimate (log intensity, higher = more binding, comparable within an allelic series); in assay [9] it was 10.6 upbm affinity estimate (log intensity, higher = more binding, comparable within an allelic series); in [10], 10.5 upbm affinity estimate (log intensity, higher = more binding, comparable within an allelic series); in [12], 10.5 upbm affinity estimate (log intensity, higher = more binding, comparable within an allelic series).
With GATCGATA, the binding signal was 11 upbm affinity estimate (log intensity, higher = more binding, comparable within an allelic series) in assay [1]; 10.3 upbm affinity estimate (log intensity, higher = more binding, comparable within an allelic series) in assay [2]; 11 upbm affinity estimate (log intensity, higher = more binding, comparable within an allelic series) in [3]; 9.87 upbm affinity estimate (log intensity, higher = more binding, comparable within an allelic series) in [4]; 10.5 upbm affinity estimate (log intensity, higher = more binding, comparable within an allelic series) in assay [5]; 10.8 upbm affinity estimate (log intensity, higher = more binding, comparable within an allelic series) in assay [6]. The binding signal in assay [7] was 10.4 upbm affinity estimate (log intensity, higher = more binding, comparable within an allelic series); in [8], 11 upbm affinity estimate (log intensity, higher = more binding, comparable within an allelic series); in [9] it was 11.2 upbm affinity estimate (log intensity, higher = more binding, comparable within an allelic series); in assay [10] it was 10.9 upbm affinity estimate (log intensity, higher = more binding, comparable within an allelic series); in assay [11], 10.8 upbm affinity estimate (log intensity, higher = more binding, comparable within an allelic series); in assay [12], 10.9 upbm affinity estimate (log intensity, higher = more binding, comparable within an allelic series). In assay [13], the binding signal is 10.8 upbm affinity estimate (log intensity, higher = more binding, comparable within an allelic series).
Consider AGGATATC, for which the binding signal in assay [1] was 11.1 upbm affinity estimate (log intensity, higher = more binding, comparable within an allelic series); in assay [2], 10.2 upbm affinity estimate (log intensity, higher = more binding, comparable within an allelic series); in assay [3], 11.1 upbm affinity estimate (log intensity, higher = more binding, comparable within an allelic series); in assay [4] it was 9.73 upbm affinity estimate (log intensity, higher = more binding, comparable within an allelic series); in [5], 10.7 upbm affinity estimate (log intensity, higher = more binding, comparable within an allelic series); in [6] it was 10.9 upbm affinity estimate (log intensity, higher = more binding, comparable within an allelic series). The binding signal in assay [7] is 10.3 upbm affinity estimate (log intensity, higher = more binding, comparable within an allelic series); in assay [8], 11.2 upbm affinity estimate (log intensity, higher = more binding, comparable within an allelic series); in [9], 11.1 upbm affinity estimate (log intensity, higher = more binding, comparable within an allelic series); in [10] it was 11.1 upbm affinity estimate (log intensity, higher = more binding, comparable within an allelic series); in assay [11] it was 10.9 upbm affinity estimate (log intensity, higher = more binding, comparable within an allelic series); in [12], 10.9 upbm affinity estimate (log intensity, higher = more binding, comparable within an allelic series). Moreover, the binding signal in assay [13] is 10.9 upbm affinity estimate (log intensity, higher = more binding, comparable within an allelic series).
CGTATCAA: the binding signal in assay [1] was 11.1 upbm affinity estimate (log intensity, higher = more binding, comparable within an allelic series); in assay [2] it was 10.2 upbm affinity estimate (log intensity, higher = more binding, comparable within an allelic series); in assay [3], 11.2 upbm affinity estimate (log intensity, higher = more binding, comparable within an allelic series); in [4], 9.64 upbm affinity estimate (log intensity, higher = more binding, comparable within an allelic series); in [5], 10.6 upbm affinity estimate (log intensity, higher = more binding, comparable within an allelic series); in assay [6] it was 11.1 upbm affinity estimate (log intensity, higher = more binding, comparable within an allelic series). The binding signal in assay [7] is 10.3 upbm affinity estimate (log intensity, higher = more binding, comparable within an allelic series); in assay [8], 11.1 upbm affinity estimate (log intensity, higher = more binding, comparable within an allelic series); in assay [9] it was 11 upbm affinity estimate (log intensity, higher = more binding, comparable within an allelic series); in assay [10] it was 11.1 upbm affinity estimate (log intensity, higher = more binding, comparable within an allelic series); in assay [11], 10.9 upbm affinity estimate (log intensity, higher = more binding, comparable within an allelic series); in assay [12], 10.9 upbm affinity estimate (log intensity, higher = more binding, comparable within an allelic series). Moreover, the binding signal in [13] is 11 upbm affinity estimate (log intensity, higher = more binding, comparable within an allelic series).
